From PubChem BioAssay AID434973 (Sanford-Burnham Center for Chemical Genomics, 2010)
Hit rate of the full screen: of about 330,000 compounds, about 4,900 (1.5%) were called active.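 Rule for the calls: active = inhibition above about 50% at the single test dose (limit read from the data); inactive = the rest.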 For the sample, actives were picked, then their nearest neighbours and some compounds at random.

Target: Sentrin-specific protease 7 (Homo sapiens) (UniProt Q9BQF6)
Assay: SENP7 protease inhibitors, primary screen, biochemical, luminescence, uHTS (AID 434973);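 note: plate controls were DMSO with enzyme for no effect and no enzyme buffer wells for full effect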
Conditions: recombinant SENP7, Z-RLRGG-aminoluciferin luminescence, 40 min; at 5 µM; stronger effect = higher value

inhibition, inactive:
COc1cccc(NCCC(=O)c2cccc([N+](=O)[O-])c2)c1 13.1%
CSCCC(NC(=O)C1CCC(C)CC1)C(=O)NCc1ccco1 (configuration not stated) 0.735%
Cc1ccc(S(=O)(=O)NC[C@H]2O[C@@H](n3cnc4c(N)ncnc43)[C@H](O)[C@@H]2O)s1 6.73%
COc1ccc(/C=N/NC(=O)c2cc(-c3cccc(C)c3)nc3ccccc23)cc1O 7.7%
CCN(CC(=O)NCC(=O)Nc1cccc(C)c1C)Cc1ccccc1 1.52%
O=c1[nH]c(CN2CCOCC2)nc2cc(Cl)ccc12 10.2%
COc1ccccc1-c1oc2ccccc2c1C#CCCCCO 5.54%
CC1CCCC(NC(=O)c2cc(-c3ccncc3)nc3ccccc23)C1C (configuration not stated) -16.1%
O=C1CC2(CCCC2)C(=O)N1CN1CCN(S(=O)(=O)c2ccc(F)cc2F)CC1 -8.48%
CCCn1c(CCNc2nc(-c3ccc(OC)cc3)cs2)nc2ccccc21 0.961%
COc1ccc(NC(=O)C2COc3ccccc3O2)cc1 (configuration not stated) -20.8%
CC1=NN(C(N)=S)C(=O)C1N=Nc1cc(Cl)ccc1Cl (configuration not stated) -5.66%
COc1ccccc1C(=O)Nc1ccc(C)c(S(=O)(=O)N2CCCCC2)c1 -5%
Cc1cc(C)nc(SCc2cn3c(C)cc(C)nc3n2)n1 3.49%
Cc1ccc(OCC(=O)Nc2ccccc2Sc2ccc(Cl)cc2)c([N+](=O)[O-])n1 3.81%
CCn1nccc1C(=O)Nc1ccc(S(=O)(=O)NC23CC4CC(CC(C4)C2)C3)cc1 -4.42%
O=C(NC(Nc1nc2ccc([N+](=O)[O-])cc2s1)(C(F)(F)F)C(F)(F)F)c1ccccc1 3.23%
Cn1nc(-c2ccccc2)c(CSc2cccc(Cl)c2)c1Cl 2.83%
CCN1C[C@@H]2[C@@H]3C(=O)N(Cc4ccccc4)C(=O)[C@@H]3[C@](Cc3ccccc3)(C(=O)OC)N2C1=NC1CCCCC1 8.17%
CCOc1ccc(C(=O)Nc2cccc(-c3ccc4nncn4n3)c2)cc1 -7.35%
COc1ccc2cc(C(=O)C3CCCN(C(=O)c4sc(C)nc4C)C3)ccc2c1 (configuration not stated) -3.44%
Cc1cccc(-n2c(C)cc(/C=N\NC(=O)c3cccs3)c2C)c1 -3.16%
O=C(Nc1ccc(S(=O)(=O)N2CCCCC2)cc1)C1CCN(C(=O)c2ccc(F)cc2)CC1 -13.9%
Cc1[nH]n(C)c(=O)c1N=Nc1ccc(S(C)(=O)=O)cc1 0%
COc1ccc2nc(NC(=O)[C@@H]3CCCN3C(=O)c3cccs3)sc2c1 -10%
S=c1[nH]c(-c2cccs2)cn1-c1ccccc1 -0.786%
Cc1cc(C)nc(-n2ncc3c2CC(c2ccc(C(C)C)cc2)CC3=O)n1 (configuration not stated) 9.11%
CCOc1ccc(C(=O)COC(=O)c2ccc(-n3cnnn3)cc2)cc1 -0.201%
CC(=O)NNC1=Nc2ccccc2N(C)C(C)C1 (configuration not stated) 1.41%
Cc1ccn2cc(-c3nonc3C)cc2c1 4.32%
N#Cc1ccc(OCc2nnc(-c3ccc([N+](=O)[O-])cc3)o2)cc1 -0.787%
CCN(CC)C(=O)CSc1ncnc2c1cnn2-c1ccccc1 2.6%
O=C(CN1C(=O)NC2(CCCCCC2)C1=O)NCc1cccs1 3.72%
O=C(Nc1cccnc1Cl)c1cc(-c2cccc(Cl)c2)on1 -0.404%
Cc1ncc(CC(=O)n2cc(C(=O)c3cc(Cl)ccc3O)cn2)s1 0.896%
O=C(CN1C(=O)NC2(CCCCC2)C1=O)N1CCN(C(=O)c2cccs2)CC1 -1.61%
CSc1ccc(/C=N\NC(=O)CC(=O)NC(C)C)cc1 4.98%
CN(Cc1nc2ccccc2s1)C(=O)c1ccc(F)cc1 0.624%
O=C(COC(=O)c1ccco1)NCc1ccc(Cl)cc1 -0.452%
CCn1c(NC(=O)c2nn(C)cc2Br)nc2ccccc21 -3.05%
CCOCCCNC(=O)C1(O)c2cc(Br)ccc2NC(=O)N1c1ccc(C)c(C)c1 (configuration not stated) 8.05%
Cc1ccc(S(=O)(=O)N2CCN(c3ncnc4ccccc34)CC2)cc1 0.743%
Cc1ccc(S(=O)(=O)/N=S(\C)C(C)C)cc1 (configuration not stated) -7.18%
CCOc1ccc(S(=O)(=O)Nc2nc3cc(OC)ccc3s2)cc1 6.2%
CC(OC(=O)CN1C(=O)c2ccccc2C1=O)C(=O)c1ccccc1 (configuration not stated) 5.15%
COc1ccc(C(=O)Nc2ccc3nc(N4CCCCC4)cc(C)c3c2)cc1OC -1.83%
CCOC(=O)CCP(=O)(O)C(O)(c1ccccc1)c1ccccc1 -5.54%
O=C(Nc1ccn(Cc2ccccc2F)n1)c1ccc(COc2ccc(Cl)cc2Cl)o1 -4.47%
Cc1ccccc1NC(=O)C(C)OC(=O)CCC(=O)N(CC(C)C)c1c(N)n(CC(C)C)c(=O)[nH]c1=O (configuration not stated) 9.72%
O=C(O[C@H]1[C@H](Cc2ccccc2)NS(=O)(=O)[C@H]2C[C@@H]3C=C[C@]12O3)c1ccc([N+](=O)[O-])cc1 7.73%
Cc1ccc(-c2ccc(/C=C(\C#N)C(N)=S)o2)c([N+](=O)[O-])c1 2.25%

inhibition, active:
COc1ccc(Cc2nnc(SCC(=O)c3cccc([N+](=O)[O-])c3)n2C)cc1 73.6%
Nc1ccc2nn(-c3ccc(Cl)cc3)nc2c1 57.3%
Cc1ccccc1C(=O)Nc1ccc(N2CCCCCC2)cc1 60.8%
O=C(Nc1ccc(C(=O)O)c(O)c1)c1ccccc1 85.1%
O=C(Nc1ccc(Cl)cn1)c1ccc2c(c1)OCCO2 82.6%
CCCCSc1nnc(-c2ccc(C)cc2)o1 58.9%
NC(=O)c1ccccc1N=Cc1ccc2ccccc2c1 66.6%
Cc1c(Cl)cccc1NC(=O)Nc1ccc(C(=O)N2CCCC2)cc1 57%
Cc1ccc(NC(=O)c2sccc2C)cc1[N+](=O)[O-] 83.7%
O=C(OC1CCOC1=O)c1ccc(-c2nc3ccccc3s2)s1 (configuration not stated) 96.8%
C/C(=N\NC(=O)c1ccoc1C)c1ccccc1O 51.5%
Cc1ccc(Nc2nc(Cl)c(C=O)s2)cc1 52.6%
Nc1ccc(N=Nc2ccccc2Cl)c(N)n1 82.3%
O=C(Nc1cccnc1Cl)c1cc(-c2ccccc2O)on1 52%
Cc1cccc(NC(=O)c2ccc3ccccc3n2)n1 78.7%
COc1ccc(C(=O)Nc2ccc(C3(C#N)CCCC3)cc2)cc1OC 95.4%
